From article PMC5540273 (PLoS ONE, 2017) come the findings set out here.

Common to all, as to details: concentration: 1 μM,replicates: in singlicate; n = 1
The subject of assay [1] is LCK.
Assay [2] relates to LIMK1.
The subject of assay [3] is LIMK2.
The test system of assay [4] is T1, LKB1.
T1 construct: gene STK11

Assay [5] has as its system T2, LOK.
T2 construct: gene STK10

Assay [6] deals with LRRK2.
Assay [7] relates to LYN.
In assay [8] the test system is T3, LZK.
T3 construct: gene MAP3K13

In assay [9] the test system is MAK.
Assay [10] has as its system LTK.
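Further: KINOMEscan kinase panel screen.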

On to `Cc1ccc(-n2nc(C(C)(C)C)cc2NC(=O)Nc2ccc(OCCN3CCOCC3)c3ccccc23)cc1` [GW839464], for which the “%Inh” value in assay [1] is 64%; in [2], 14%; in assay [3], 14%; in [4], 0%; in [5], 99.9%; in [6], 0%. Besides, the “%Inh” value in [7] is given as 22%; in assay [8] it was 0%; in assay [9], 25%.

With `Cl.Cl.NC[C@H](Cc1ccc(C(F)(F)F)cc1)NC(=O)c1cc(Br)c(-c2ccnc3[nH]ccc23)s1` [GSK1487252], the “%Inh” value worked out at 18% in assay [1]; 0% in assay [2]; 0% in assay [3]; 0% in assay [4]; 0% in [5]; 0% in assay [6]. Moreover, the “%Inh” value in assay [10], in [7], in [8] and in assay [9] was 0% in each case.

Regarding `CCN(CC)CCCCNc1ncc2cc(-c3c(Cl)cccc3Cl)c(NC(=O)NC(C)(C)C)nc2n1`, the “%Inh” value is on record as 99.5% in [1]; 2% in assay [2]; 1% in assay [3]; 0% in assay [4]; 80% in [5]; 0% in [6]. Moreover, the “%Inh” value in assay [10] worked out at 29%; in assay [7] it was 98%; in assay [8], 45%; in assay [9], 0%.

On to `Cc1cc(C(=O)Nc2ccc(Oc3ccc4nc(NC(=O)C5CC5)cn4n3)cc2)nn1-c1ccccc1`, for which the “%Inh” value stood at 92.3% in assay [1]; 0% in [2]; 9% in assay [3]; 0% in assay [4]; 91.7% in [5]; 0% in assay [6]. The “%Inh” value in assay [10] is on record as 37%; in [7], 19%; in assay [8] it was 3%; in [9], 0%.

For the compound `CNC(=O)c1ccccc1Sc1ccc2c(/C=C/c3ccccn3)n[nH]c2c1`, the “%Inh” value in [2] came to 0%; in assay [3] it was 0%; in [4], 0%; in [5] it was 66%; in [6], 26%; in assay [10], 0%. In addition, the “%Inh” value worked out at 9% in assay [7], 20% in assay [8] and 26% in [9].

Regarding `Nc1nc(Nc2ccccc2)cc(-c2ccc3c(N)n[nH]c3c2)n1` [GSK2225749], the “%Inh” value in [1] turned out to be 0%; in assay [2] it was 0%; in [3], 0%; in assay [4] it was 15%; in assay [5], 13%; in assay [6] it was 45%. The “%Inh” value in assay [10] is recorded as 0%; in assay [7], 16%; in assay [8], 0%; in [9] it was 13%.

With `O=C(NCCCN1CCOC1=O)c1cnc(NCc2cc(Cl)ccc2Cl)nc1NC1CCCC1`, the “%Inh” value is 23% in assay [1]; 20% in assay [2]; 0% in [3]; 2% in assay [4]; 10% in assay [5]; 0% in [6]. The “%Inh” value in assay [10] was 8%; in [7] it was 18%; in assay [8], 20%; in assay [9] it was 24%.

Consider `O=C(NCCNc1ccnc(NCc2ccc(F)cc2)n1)c1cc2ccccc2s1` [GSK1379944], for which the “%Inh” value in [1] is given as 15%; in assay [2], 18%; in assay [3], 0%; in assay [4] it was 0%; in [5], 0%; in [6], 29%. Moreover, the “%Inh” value is 0% in [10], 0% in assay [7], 0% in assay [8] and 19% in [9].

For `CC(C)N1C(=O)Cc2cc(Nc3ncc(C(F)(F)F)c(NCc4cccc(S(C)(=O)=O)c4)n3)ccc21`, the “%Inh” value is listed as 0% in assay [1]; 13% in [2]; 0% in assay [3]; 1% in [4]; 0% in assay [5]; 34% in [6]. Further, the “%Inh” value in assay [10] was 0%; in assay [7], 17%; in assay [8], 40%; in assay [9], 0%.

`CCn1c(-c2nonc2N)nc2c(C#CC(C)(C)O)nc(OCCN)cc21.Cl.Cl` [GSK902056]: the “%Inh” value in [1] is 4%; in assay [2] it was 0%; in assay [3], 0%; in assay [4] it was 0%; in assay [5], 0%; in assay [6] it was 45%. Also, the “%Inh” value in assay [10] stood at 0%; in assay [7] it was 5%; in assay [8] it was 0%; in [9] it was 39%.

On to `Cc1ccc2c(-c3ccncc3)c(-c3ccc(F)cc3)nn2c1.Cl` [GW461484], for which the “%Inh” value is given as 11% in [1]; 8% in [2]; 0% in assay [3]; 12% in [4]; 0% in assay [5]; 6% in assay [6]. Also, the “%Inh” value in [10] was found to be 5%; in assay [7] it was 41%; in [8] it was 0%; in assay [9], 8%.

In the case of `C[C@H]1Oc2cc(cnc2N)-c2c(nn(C)c2C#N)CN(C)C(=O)c2ccc(F)cc21`, the “%Inh” value came to 49% in [1]; 0% in assay [2]; 0% in [3]; 0% in assay [4]; 92.8% in assay [5]; 0% in [6]. Moreover, the “%Inh” value in [10] turned out to be 98.1%; in assay [7], 35%; in [8], 0%; in assay [9], 18%.

`C=CC(=O)Nc1cc2c(Nc3ccc(F)c(Cl)c3)ncnc2cc1OCCCN1CCOCC1` [GW781483]: the “%Inh” value in assay [2] turned out to be 0%; in assay [3], 0%; in [4], 0%; in assay [6], 0%; in [10], 17%; in assay [7], 55%. Also, the “%Inh” value in assay [8] and in [9] was 0% throughout.

As to `CN(C)CC(O)COc1ccc(Nc2nccc(-c3cnn4nc(N5CCOCC5)ccc34)n2)cc1` (stereo not drawn) [GW767488], the “%Inh” value in assay [1] is on record as 24%; in assay [2], 6%; in assay [3] it was 27%; in assay [4], 16%; in assay [5], 0%; in assay [6], 0%. In addition, the “%Inh” value in [10] was determined as 0%; in assay [7], 0%; in [8], 21%; in [9], 21%.

Consider `CN(C)CCOc1ccc(-c2cc(-c3c[nH]nc3-c3ccccn3)ccn2)cc1` [GW835314], for which the “%Inh” value in [1] was found to be 79%; in [2] it was 14%; in assay [3], 2%; in assay [4] it was 0%; in [5] it was 21%; in assay [6], 0%. For the same compound, the “%Inh” value in assay [10] came out at 47%; in [7] it was 18%; in assay [8], 0%; in assay [9], 30%.

With `CCN(CC)CCOc1ccc(Nc2ncc3cc(-c4c(Cl)cccc4Cl)c(=O)n(C)c3n2)cc1` [SB-601273], the “%Inh” value in [1] is 99.8%; in assay [2], 31%; in [3], 95.4%; in assay [4], 4%; in [5], 99.3%; in [6], 36%. Further, the “%Inh” value in assay [10] turned out to be 32%; in [7], 99.9%; in [8] it was 89%; in assay [9], 24%.

`Cl.Cl.Nc1nc(-c2ccc3c(N)n[nH]c3c2)cc(N2CCCC(NC(=O)c3ccccc3)C2)n1` (stereo not drawn) [GSK2286775]: the “%Inh” value is recorded as 0% in assay [1]; 22% in [2]; 14% in [3]; 0% in assay [4]; 0% in assay [5]; 0% in assay [6]. Besides, the “%Inh” value was 0% in [10], 0% in assay [7], 0% in assay [8] and 15% in assay [9].

With `Cl.Cl.NC[C@H](CC1CCCCC1)NC(=O)c1cc(Br)c(-c2ccnc3[nH]ccc23)s1` [GSK1581427], the “%Inh” value in [1] was determined as 22%; in assay [2], 9%; in [3], 0%; in assay [4], 7%; in assay [5], 0%; in assay [6], 7%. Also, the “%Inh” value is given as 0% in assay [10], 0% in assay [7], 0% in assay [8] and 12% in assay [9].

For the compound `NC(=O)c1cc(-c2ccccc2)cc2c(C3CCNCC3)c[nH]c12` [GSK301362], the “%Inh” value in assay [1] is given as 50%; in assay [2] it was 11%; in assay [3] it was 20%; in assay [4], 0%; in assay [5], 0%; in assay [6] it was 2%. In addition, the “%Inh” value in [10] is given as 15%; in [7] it was 4%; in assay [8], 0%; in assay [9], 14%.

In the case of `Cc1n[nH]c2ccc(-c3cc(OC[C@@H](N)Cc4ccccc4)cnc3-c3ccoc3)cc12.O=C(O)C(F)(F)F.O=C(O)C(F)(F)F` [GSK507358], the “%Inh” value in assay [1] is 74%; in assay [2], 0%; in assay [3] it was 14%; in [4] it was 0%; in assay [5], 54%; in [6] it was 0%. Also, the “%Inh” value in assay [10] is on record as 11%; in assay [7], 0%; in assay [8], 3%; in assay [9] it was 0%.

For the compound `COc1ccc(C[C@@H](CN)NC(=O)c2cc(Br)c(-c3ccnc4[nH]ccc34)s2)cc1.Cl.Cl` [GSK1389063], the “%Inh” value in assay [1] is recorded as 44%; in [2], 24%; in assay [3] it was 0%; in assay [4], 0%; in [5], 0%; in assay [6], 65%. In addition, the “%Inh” value in assay [10], in assay [7], in assay [8] and in [9] was 0% each time.

As for `C[C@@H](Oc1cc(-c2cnn(C3CCNCC3)c2)cnc1N)c1c(Cl)ccc(F)c1Cl`, the “%Inh” value in assay [1] is recorded as 98.9%; in assay [2], 45%; in [3], 18%; in [4], 0%; in assay [5] it was 99.5%; in assay [6], 0%. Besides, the “%Inh” value was 37% in [7], 55% in [8] and 0% in assay [9].

As for `Cl.Oc1cc(-c2nc(-c3ccccc3)[nH]c2-c2ccncc2)ccc1Cl` [SB-386023], the “%Inh” value in assay [1] was 70%; in assay [2], 0%; in assay [3] it was 0%; in assay [4], 30%; in [5], 44%; in [6], 0%. In addition, the “%Inh” value is 11% in [10], 1% in assay [7], 0% in assay [8] and 44% in assay [9].

For `Cc1occc1-c1nc(N)c(OC[C@@H](N)Cc2c[nH]c3ccccc23)cc1-c1cc2c(C)n[nH]c2cn1` [GSK1660450], the “%Inh” value in assay [1] amounted to 98.5%; in assay [2], 0%; in assay [3] it was 0%; in assay [4] it was 0%; in [5], 56%; in assay [6] it was 36%. Besides, the “%Inh” value in assay [10] is listed as 28%; in assay [7], 0%; in [8], 0%; in [9], 23%.

Consider `C[C@@H]1CCN(C(=O)CC#N)C[C@@H]1N(C)c1ncnc2[nH]ccc12`, for which the “%Inh” value in assay [1] amounted to 51%; in assay [2], 0%; in assay [3], 0%; in assay [4], 0%; in assay [5] it was 2%; in assay [6], 0%. For the same compound, the “%Inh” value in assay [10], in [7], in [8] and in [9] was 0% each time.

For the compound `CC(C)Nc1cc(-c2ccc3c(N)n[nH]c3c2)nc(N)n1` [GSK2221681], the “%Inh” value in assay [1] came to 7%; in assay [2], 1%; in [3] it was 0%; in assay [4] it was 0%; in assay [5], 0%; in assay [6], 14%. Moreover, the “%Inh” value in assay [10], in assay [7], in assay [8] and in assay [9] was 0% in each case.

Consider `Cc1cc2cn[nH]c2cc1-c1cccc2c(N)c(C(N)=O)nnc12`, for which the “%Inh” value came to 81% in assay [2]; 53% in [3]; 0% in [4]; 19% in assay [5]; 86% in assay [6]; 61% in [10]. For the same compound, the “%Inh” value was 26% in assay [7], 60% in assay [8] and 16% in assay [9].
